Shown are actives, neighbours in structure and some others; about 4% of the full set was active somewhere.
Wnt bcat act = Wnt/beta-catenin pathway activators, primary screen, cell-based, plate reader, single point | Wnt/beta-catenin reporter cell assay, activator | activation, % at 9.35 µM | actives 1.2% (n = 300,000); in the data active = activation above about 30%, passing the limit was not always enough; inconclusive = no clear call, values can overlap the other calls;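 note: 0% = neutral control wells and 100% = positive control wells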
esBAF inh = Bmi1 luciferase reporter increase in mESCs, primary screen, esBAF inhibitor project, mouse ES cells, Bmi1 luciferase knock-in, single point. 24 h; 100% = twice the neutral-well signal. actives 2% (n = 350,000). reporter increase, % at 12.5 µM; in the data active = activation above about 40%; inconclusive = no clear call, values can overlap the other calls;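 note: 0% = median of the plate's neutral control wells and 100% = double that signal; a rise in the Bmi1 reporter signal indicates esBAF inhibition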
LMP1 NFkB inh = EBV LMP1-driven NF-kappaB luciferase reporter inhibitors, primary screen, cell-based, luminescence, single point | inhibition, % at 12.5 µM | LMP1-induced NF-kappaB luciferase reporter cells | actives 0.69% (n = 350,000); in the data active = inhibition above about 41%; inconclusive = no clear call, values can overlap the other calls;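 note: 0% = neutral control wells and 100% = reference inhibitor control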
Statin myotox sup = suppressors of statin myotoxicity in C2C12 myotubes, primary screen, cell-based, single point, plate reader; C2C12 myotubes + simvastatin, ATP luminescence, 48 h; scaled: DMSO 0, geranylgeraniol control 100; rescue of ATP level, % at 7.49 µM; AID 602340, 2012; actives 0.78% (n = 330,000);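 active = mean ATP rescue above about 67%, or every replicate alone reaching that limit, limit read from the data, passing the limit was not always enough; inconclusive = no clear call, values can overlap the other calls; inactive = mean under the limit and some replicate under it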;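 note: myotubes were challenged with 10 µM simvastatin during compound exposure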
MITF TRPM1 inh = inhibitors of MITF-dependent TRPM1 promoter reporter, primary screen, cell-based, SK-MEL-5, single point, luciferase. SK-MEL-5 TRPM1 promoter luciferase, 24 h. inhibition, % at 12.5 µM. actives 0.83% (n = 330,000);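 active = mean inhibition across replicates of 60% or more, whatever share of single replicates reaches that level; inconclusive = some that reach 60%, reason not given; inactive = mean inhibition across replicates below 60%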
MITF act = activators of MITF-driven TRPM1 promoter reporter, primary screen, cell-based, SK-MEL-5, luciferase, single point. actives 0.75% (n = 300,000). SK-MEL-5 TRPM1-promoter luciferase, 24 h; % of positive control, neutral wells = 0. activation, % at 12.5 µM;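 active = mean activation of at least 80% with every replicate also reaching 80%; inconclusive = mean reaches 80% but some replicate falls short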;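 note: 0% = neutral control wells and 100% = parthenolide positive control wells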
* = called active by the depositor; ? = inconclusive; . = not tested or not shown.

SMILES | Wnt bcat act | esBAF inh | LMP1 NFkB inh | Statin myotox sup | MITF TRPM1 inh | MITF act
Cc1ccc2c(c1)N=C(c1ccc(Cl)cc1)CO2 | 10.8 | 49.2* | -44.6 | 11.8 | -68.9 | 71.5
O=C(O)c1ccccc1C(=O)N1CCN(c2cccc(Cl)c2)CC1 | 0.8 | 9.0 | -9.4 | 84.3* | -0.6 | 0.0
Cc1cc(C)n2nc(SCN3C(=O)c4ccccc4C3=O)nc2n1 | -4.4 | 0.0 | -10.3 | -0.3 | -85.3 | 84.1*
CC1(C)Cc2c(c(N3CCOCC3)nc3sc(C(=O)Nc4cccc(Cl)c4)c(N)c23)CO1 | 2.5 | 8.0 | -12.2 | -44.0 | 1.6 | 0.2
Cc1ccc(NC(=O)Nc2ccc3c(c2)OCO3)nc1 | ? | 48.3* | -1.6 | 4.9 | -131.8 | 130.2*
COc1cc(NC(=O)CN2C(=O)NC(C)(c3ccccc3)C2=O)c(C)cc1[N+](=O)[O-] (stereo not drawn) | . | . | -0.5 | . | 7.8 | -8.6
CC(C)(C)N(Cc1ccc2c(c1)OCO2)C(=O)/C=C\S(=O)c1ccccc1 (stereo not drawn) | -5.9 | . | 18.6 | . | 89.8* | -89.5
Cc1oc(-c2ccccc2F)nc1CS(=O)(=O)CC(=O)N1CCc2ccccc21 | 1.8 | -2.5 | -8.1 | -5.8 | 10.7 | -10.3
CO[C@@H]1CN(C)C(=O)c2ccc(NC(C)=O)cc2OC[C@@H](C)N(Cc2ccccc2F)C[C@@H]1C | . | 4.4 | . | 12.5 | . | .
O=C(c1ccc(Cn2c(=S)[nH]c3ccccc3c2=O)cc1)N1CCN(c2ccccn2)CC1 | 2.1 | 9.9 | 18.9 | -35.9 | 33.5 | -36.3
CN1CCN(c2ccc([N+](=O)[O-])c(-n3nc(-c4ccccc4)c4ccccc4c3=O)c2)CC1 | -1.3 | 1.2 | -8.0 | 80.0* | -5.8 | 6.2
CC1(C)CC(=O)c2cnc(N3CCc4ccccc43)nc2C1 | 38.5* | . | -52.0 | . | -59.2 | .
C[C@@H]1CN([C@H](C)CO)C(=O)c2cc(NC(=O)NC3CCCCC3)ccc2O[C@@H]1CN(C)C(=O)Nc1ccc(F)cc1 | . | -0.3 | . | -7.5 | . | .
CCOC(=O)C(=O)N(C)c1c(CC)nc2c(OCc3ccc(OC)cc3)cccn12 | -1.3 | -5.5 | . | -1.3 | . | .
COc1ccc(C)cc1C(=O)C1CC(C(=O)O)C(C)(C)C1C (stereo not drawn) | . | -1.2 | -6.5 | 104.2* | 4.6 | -0.6
O=C(CC(c1ccc(F)cc1)c1ccco1)N1CCOCC1 (stereo not drawn) | 1.3 | 1.9 | 61.3* | 12.8 | 7.3 | -8.8
O=C(COC(=O)c1ccccc1-n1cnnn1)c1ccc(F)c(F)c1 | 4.8 | 55.7* | -27.8 | 16.3 | 3.8 | -3.7
COc1ccc(/C=C2\N=C(c3ccc(C)cc3)OC2=O)cc1 | 0.4 | 5.4 | 5.0 | -2.9 | 1.7 | -10.7
O=C1NC(=Nc2ccccc2)S/C1=C/c1cccs1 | 51.2* | . | -1.3 | . | -39.0 | 48.2
C/C(=N\NC(=O)c1cc2c(s1)CCC(C)C2)c1ccncc1 (stereo not drawn) | 20.2 | 9.3 | 0.2 | -16.7 | -29.8 | 33.5
Clc1ncccc1-c1nnn(-c2ccccc2Br)n1 | 17.0 | 50.1* | -9.9 | 7.8 | -62.2 | 66.0
CS(=O)(=O)N(Cc1ccc(Cl)cc1)c1ccc(C(=O)NCc2ccccn2)cc1 | 8.2 | . | -7.6 | . | 7.6 | -6.9
CCc1nnc(NC(=O)/C=C/c2cccs2)s1 | 8.6 | 57.7* | -21.3 | -10.9 | -77.7 | ?
Cc1cccc2cc(/C=N/Nc3ccc(C(=O)O)cc3)c(Cl)nc12 | 38.4* | . | -131.9 | . | -170.7 | 153.0*
O=C(N/N=C\c1ccc([N+](=O)[O-])s1)c1cncc(Br)c1 | -4.1 | . | 12.7 | . | 78.4* | -77.2
SMILES | Wnt bcat act | esBAF inh | LMP1 NFkB inh | Statin myotox sup | MITF TRPM1 inh | MITF act
CCCNC(=O)NC(=O)CSc1nnc(C)n1N | -1.9 | -3.9 | 0.3 | 79.7* | 3.2 | -0.7
COc1cccc(NC(=O)CN(C)C(=O)c2cc(-c3cccc(Br)c3)nc3ccccc23)c1 | -4.1 | 6.2 | -4.4 | -17.8 | 10.6 | -16.8
O=C(Oc1c(CN2CCOCC2)cc(Cl)c2cccnc12)c1ccccc1Cl | 0.6 | 10.0 | 71.1* | -34.5 | 75.5* | -74.6
CC1CCN(C(=O)CNC(=O)c2ccc(Br)o2)CC1 | 37.6* | 26.9 | -25.6 | -1.5 | -68.9 | 71.2
Cc1ccc(C(=O)Nc2sc3c(c2C(=O)O)CCCC3)o1 | 9.8 | . | 17.5 | . | -6.8 | 9.9
CCOC(=O)N1CCN(C(=O)c2ccc(Cn3c(=S)[nH]c4cc(OCC)c(OCC)cc4c3=O)cc2)CC1 | -3.4 | -8.5 | 23.5 | -40.6 | 50.2 | -47.3
Cc1cccc(NC(=O)NC2CCCCCCC2)c1 | 20.5 | 62.2* | -23.6 | -9.1 | -39.1 | 36.3
C[C@H]1CN([C@@H](C)CO)C(=O)Cc2cc(NC(=O)CCCCCC(=O)Nc3ccccc3N)ccc2O[C@@H]1CN(C)CC1CCCCC1 | . | -5.9 | . | ? | . | .
Nn1c(SCc2nc3ccccc3[nH]2)nnc1C1CCCCC1 | -6.2 | 2.6 | -2.5 | . | 2.4 | .
O=C(NC1CCCC1)c1cc(-c2cccc(Cl)c2)on1 | 25.4 | 78.1* | -24.1 | -4.1 | -118.2 | 127.1*
Cc1cccc2cc(/C=N/NC(=O)c3ccncc3)c(Cl)nc12 | -1.3 | . | 2.9 | . | 2.0 | .
CCNC(=O)C1(C)CCN1Cc1cc(-c2ccccc2)n(C)n1 (stereo not drawn) | -2.6 | 0.7 | . | 9.5 | . | .
Cc1ccc(NC(=O)c2ccc3c(c2)C(=O)N(c2ccccc2C)C3=O)nc1 | 0.3 | -1.3 | 0.5 | 5.2 | 2.1 | -2.3
CSc1cccc(NC(=O)C2CCCN(S(=O)(=O)c3ccc(F)cc3)C2)c1 (stereo not drawn) | 0.4 | 4.7 | -3.6 | . | 10.3 | -14.4
CN(C)S(=O)(=O)c1ccc(C(=O)NCCOc2ccc(F)cc2)cc1 | 20.8 | 60.8* | -22.6 | 146.0* | -55.4 | 64.8
CCCC(=O)NC(c1ccc(Cl)cc1Cl)c1ccc2cccnc2c1O (stereo not drawn) | -4.8 | -32.2 | 62.8* | 0.0 | 65.6* | -66.7
COC(=O)c1ccc(S(=O)(=O)NNC(=O)COc2ccc(C)cc2)cc1 | . | 7.7 | -5.1 | 7.9 | -8.1 | 10.6
Cc1cc(C)c(C(N)=O)c(Nc2cccc(Cl)c2)n1 | 2.3 | -0.2 | 3.9 | 13.9 | -4.0 | 4.7
O=C1CCC(=O)N1c1ccc(NCCc2cccc(F)c2)c([N+](=O)[O-])c1 | -3.7 | -0.6 | 3.6 | -3.3 | -9.0 | 10.8
O=C1CC(c2ccco2)CC2=C1C=Nc1ccccc1N2 (stereo not drawn) | 44.8* | 0.0 | 6.3 | 13.8 | 8.7 | -4.5

High-throughput results deposited in PubChem by Broad Institute.
